POLI inh: blocks human DNA polymerase iota activity | Potency, µM (top dose mostly 115 µM), usual class: inhibitors | Pol iota fluorescent replication assay, 10 min | 390,000 compounds, 1% hits
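Fluorescent replication assay read twice, at 0 min and 10 min after adding 50 nM (final) substrate. Enzyme (10 nM) and compounds were first incubated 15 min at room temperature; enzyme-free buffer wells were negative controls.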
Pol beta inh: DNA polymerase beta (human) inhibition; P06746; Pol beta primer extension/strand displacement, fluorescence kinetic; Potency, µM (titrated, usually from 114 µM), usual class: inhibitors; 340,000 compounds, 1.3% hits
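Kinetic readout of DNA synthesis with strand displacement by Pol beta. Compound and 10 nM enzyme sit 15 min at room temperature; 50 nM substrate starts the reaction, read immediately and at 10 min.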
Pol kappa inh: blocks human DNA polymerase kappa activity | Q9UBT6 | purified Pol kappa, fluorescent DNA synthesis assay, 10 min | Potency, µM (top dose mostly 107 µM), hits mostly inhibitors | 400,000 compounds, 0.53% hits
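Kinetic fluorescence readout at 0 and 10 min followed reaction start with substrate at 50 nM final. Beforehand, enzyme (10 nM Pol kappa) stood 15 min with compound at room temperature; buffer-only wells were negative controls.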
FEN1 inh: blocks human flap endonuclease 1; AID 588795; Potency, µM (highest dose often 114 µM), actives largely listed as inhibitors; 390,000 compounds, 0.35% hits; Recombinant FEN1 flap cleavage, fluorescence, 15 min; P39748; further: nearly all actives have a fitted effect of over 65% in size
Target sequence (P39748 whole entry, looked up): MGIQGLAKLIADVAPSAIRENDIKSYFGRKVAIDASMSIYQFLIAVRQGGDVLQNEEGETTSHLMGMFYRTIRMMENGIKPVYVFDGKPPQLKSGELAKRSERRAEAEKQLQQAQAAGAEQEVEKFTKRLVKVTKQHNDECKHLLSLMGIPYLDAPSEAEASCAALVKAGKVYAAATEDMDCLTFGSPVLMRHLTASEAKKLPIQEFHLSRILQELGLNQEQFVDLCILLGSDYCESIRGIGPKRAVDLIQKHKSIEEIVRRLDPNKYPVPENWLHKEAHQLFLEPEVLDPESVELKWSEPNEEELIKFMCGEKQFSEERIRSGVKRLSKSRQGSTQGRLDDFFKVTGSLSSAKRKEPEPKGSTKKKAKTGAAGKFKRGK
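Enzyme 10 nM, 15 min RT preincubation with compound; start with substrate 50 nM final; reads at 0 and 15 min; qHTS titration, four-parameter Hill fit.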
POLH inh: DNA polymerase eta (human) inhibition; Potency, µM (series often up to 114 µM), hits mostly inhibitors; 390,000 compounds, 1.2% hits; Q9Y253; recombinant Pol eta, fluorescent DNA replication assay
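Pol eta at 10 nM preincubated with compounds 15 min at room temperature; reaction started with fluorescent substrate (50 nM final) and read kinetically at 0 and 10 min.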
WRN helicase inh: inhibitors of human WRN helicase | Q14191 | WRN helicase unwinding, fluorescent forked duplex, kinetic | Potency, µM (top dose mostly 114 µM), most hits filed as inhibitors | 360,000 compounds, 0.46% hits | AID 651768; further: nearly all actives have a fitted effect of over 55% in size
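Enzyme (20 nM final) and test compound sit together 15 min at room temperature before substrate addition. Substrate is a single-forked duplex oligonucleotide (100 nM) labelled with fluorophore and quencher, with 2 mM ATP; helicase unwinding raises red fluorescence, read kinetically.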
Of the large screens only hits and unclear results are named; the others gave an inactive call. Hits are enriched below; roughly 2.4% of the tested compounds scored in any of these assays. The call rests on the fitted dose curve; in most records, active means well fitted curve in the direction sought with a large enough effect; inconclusive means small, poorly fitted or top-dose-only effect, or another doubt; inactive means no such curve, though single readings can be large; an effect the other way counts as inactive or inconclusive.

O=C(CCS(=O)(=O)c1ccc(Br)cc1)Nc1ccc(F)cc1F	none (no result: WRN helicase inh)
O=S(=O)(c1ccc(Cl)cc1)c1nnn2c1nc(NC1CCCCC1)c1sccc12	Pol beta inh 32µM, FEN1 inh inconclusive (no result: WRN helicase inh)
O=c1c(Cl)c(O)c2cccc3c4ccccc4n1c23	Pol beta inh inconclusive, FEN1 inh inconclusive, POLH inh inconclusive
O=C(Nc1ccc(F)c(Cl)c1)N1CC=C(c2c[nH]c3ccccc23)CC1	none (no result: WRN helicase inh)
Cc1ccc(S(=O)(=O)Oc2cccc(/C=N/n3cnnc3)c2)cc1	none
COc1ccccc1N1CCN(S(=O)(=O)c2ccc(-n3cnnn3)c(C)c2)CC1	none
Fc1ccc(-c2ccnc3nc(-n4cccc4)nn23)cc1	POLI inh 79.4µM, Pol beta inh inconclusive
CC(C)c1ccc(NS(=O)(=O)c2ccc3[nH]cc(C(=O)N4CCC(C(N)=O)CC4)c(=O)c3c2)cc1	POLI inh inconclusive, Pol beta inh 50µM, POLH inh 18µM
O=C1SC(c2ccccc2)=N/C1=C/c1ccco1	none
COc1ccc2c(c1)OC(=O)CC2c1ccccc1C (stereo not given)	none (no result: POLI inh, Pol beta inh, FEN1 inh, POLH inh, WRN helicase inh)
CCOC(=O)CS(=O)(=O)c1nc(-c2ccccc2)cc(C(F)(F)F)n1	WRN helicase inh 56µM
COC(=O)c1ccc(COc2ccc3c(C)c(C)c(=O)oc3c2)o1	POLI inh inconclusive, Pol beta inh 56µM
CC(C)C[C@@H](/C=C/S(C)(=O)=O)NC(=O)[C@H](CC(C)C)NC(=O)[C@H](CC(C)C)NC(=O)OCc1ccccc1	none (no result: POLI inh, Pol beta inh, FEN1 inh, POLH inh, WRN helicase inh)
CCOC(=O)c1cc(S(=O)(=O)NCc2ccccc2)[nH]n1	none (no result: WRN helicase inh)
CCOc1ccc(NC(=O)CSc2nnc3c(n2)[nH]c2ccc(S(=O)(=O)N(C)C)cc23)cc1	none (no result: Pol beta inh, POLH inh, WRN helicase inh)
CCOC(=O)c1ccccc1NS(=O)(=O)c1ccc(N2CCCCS2(=O)=O)cc1	POLI inh inconclusive (no result: WRN helicase inh)
COC(=O)c1ccc(N/N=C/c2cc([N+](=O)[O-])cc(OC)c2O)cc1	Pol beta inh inconclusive
Oc1ccc(NCc2ccccc2OCc2ccccc2)cc1	POLI inh 7.1µM, FEN1 inh inconclusive, POLH inh inconclusive
Cc1ccc(S(=O)(=O)/N=C2\C=C(NS(=O)(=O)c3ccccc3)C(=O)c3ccccc32)cc1	POLI inh inconclusive, FEN1 inh inconclusive, POLH inh inconclusive, WRN helicase inh inconclusive (no result: Pol beta inh)
c1coc(-c2nnc(-c3ccco3)nn2)c1	POLI inh inconclusive, Pol beta inh 7.9µM, Pol kappa inh 18µM, FEN1 inh 45µM, POLH inh 8.9µM, WRN helicase inh 20µM
COc1cccc(NS(=O)(=O)c2ccc3[nH]cc(C(=O)NCCc4ccc(C)cc4)c(=O)c3c2)c1	POLI inh inconclusive, Pol beta inh inconclusive, POLH inh inconclusive (no result: WRN helicase inh)
COCCCn1c2nc3ccccc3nc2c2c(=O)n(Cc3ccc(Cl)cc3)cnc21	none
O=c1c(-c2cccs2)nc2cnc(Oc3cccc(Cl)c3)nc2n1C[C@H]1CCCO1	none (no result: POLI inh, Pol beta inh, FEN1 inh, POLH inh, WRN helicase inh)
Cc1ccc(S(=O)(=O)N2CCc3cc(C(=O)Nc4c(F)cccc4F)ccc32)cc1	none (no result: WRN helicase inh)
O=C(CCn1c(=O)c2cccn2c2ccc(F)cc21)NCCc1ccccc1	none
O=C(O)c1ccccc1C(=O)c1ccc(Sc2ccc(Cl)cc2)c([N+](=O)[O-])c1	Pol beta inh 79µM
Cc1ccccc1CCNC(=O)c1cc2cc(S(=O)(=O)N3CCCCC3)ccc2n1C	none (no result: WRN helicase inh)
CCOC(=O)c1c(S(=O)(=O)NCC(=O)N(C)c2ccc(C)cc2)c(C)n(C)c1C	POLH inh 45µM (no result: WRN helicase inh)
Cc1nnc(SCC2=C(C(=O)O)N3C(=O)C(NC(=O)Cc4ccccc4)C3SC2)s1 (stereo not given)	POLI inh inconclusive, Pol kappa inh inconclusive, POLH inh 22µM (no result: Pol beta inh)
COc1cc2nc(N3CCCN(C)CC3)nc(OC3CCN(C)CC3)c2cc1OC	none (no result: Pol beta inh, POLH inh, WRN helicase inh)
Cc1oc(-c2ccccc2F)nc1CS(=O)CC(=O)NCc1ccc(Cl)cc1 (stereo not given)	none
Cc1ccc(C)c(-n2cc(-c3ccccc3)nc2SCC(=O)Nc2ccccc2)c1	none (no result: WRN helicase inh)
CSc1nc(N(CCO)CCO)c2sc3nc(-c4ccco4)c4c(c3c2n1)CCC4	POLI inh 1.8µM, Pol beta inh 1.8µM, Pol kappa inh 10µM, FEN1 inh inconclusive, POLH inh 1.1µM, WRN helicase inh 13µM
COc1ccc(N2CCN(C(=O)C3CCN(S(=O)(=O)c4cnc[nH]4)CC3)CC2)cc1	POLI inh inconclusive (no result: WRN helicase inh)
Cc1cccn2c(=O)c3cc(C(=O)NCCc4ccccc4)c(=N)n(Cc4ccco4)c3nc12	POLI inh 7.9µM
CCOc1ccc(CCNC(=O)Cn2c(=O)c3cccn3c3cccnc32)cc1	Pol beta inh 100µM
CCc1ccc(Nc2nnc(SCC(=O)NC(=O)CN3CCCC3=O)s2)cc1	POLI inh 45µM, POLH inh 45µM (no result: Pol beta inh)
COc1ccc(-c2ccc3c(N)c(C(=O)c4ccc(OC)c(OC)c4)sc3n2)cc1	POLH inh inconclusive
CC(/C=C/c1ccco1)=N/NC(=O)c1ccccc1Cl	POLH inh inconclusive
Cn1c(=O)c2[nH]c(N=NNc3ccccc3F)nc2n(C)c1=O	POLI inh 25.1µM
COc1ccccc1CNC(=O)C1CCN(S(=O)(=O)c2ccc3nc4c(c(C(=O)O)c3c2)CCCC4)CC1	POLI inh 79µM, POLH inh inconclusive
COc1ccc(-c2ccc3c(c2)S(=O)(=O)c2cccc(C(=O)NCc4cc(C)oc4C(F)(F)F)c2C3=O)cc1OC	POLI inh inconclusive, Pol kappa inh inconclusive, POLH inh 11.2µM (no result: Pol beta inh)
COc1ccc(CC(=O)Nc2ccc(-c3nc4ccccc4s3)c(C)c2)cc1OC	none (no result: WRN helicase inh)
CCc1nc2oc3cc(OC)ccc3c(=O)c2c(=O)n1Cc1ccco1	POLI inh inconclusive, Pol beta inh 25.1µM
CC1=NN(Cc2ccccc2)C(=O)C1	POLI inh 3.2µM, FEN1 inh inconclusive
O=C(CSc1nnc(-c2ccncc2)n1-c1ccc(F)cc1)NC(=O)NCc1ccco1	POLI inh 20µM, Pol beta inh 28µM, Pol kappa inh inconclusive, POLH inh 79µM, WRN helicase inh inconclusive
O=C(OC1CCOC1=O)c1ccccc1C(=O)c1ccc(Cl)c([N+](=O)[O-])c1 (stereo not given)	POLI inh 40µM, POLH inh 50µM (no result: Pol beta inh)
COc1cc(OC)c2ccc(=O)oc2c1C(CC(=O)N1CCCC(C)C1)c1ccc2c(c1)OCO2 (stereo not given)	POLI inh inconclusive, Pol beta inh 39.8µM, Pol kappa inh inconclusive, POLH inh 39.8µM
CCOc1cc(/C=N/Nc2nn3cnnc3c3ccccc23)ccc1O	POLI inh inconclusive, Pol beta inh inconclusive, FEN1 inh inconclusive, POLH inh inconclusive
NCCNCCN	Pol kappa inh 1.1µM (no result: POLI inh, Pol beta inh, FEN1 inh, POLH inh, WRN helicase inh)
